Source: PubChem BioAssay (National Center for Advancing Translational Sciences (NCATS))
Compounds with a hit are over-represented: about 1.7% of the library has one in this group of screens.
GLP1R cytotox: cytotoxicity in counter-screen for GLP-1R inverse agonists. HEK293 cAMP-luciferase reporter cells, luminescence, 24 h. Potency, µM (doses to about 38.3 µM), hits mostly inhibitors. actives 0.13% (n = 410,000). AID 624418;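 further: loss of luciferase light is scored as toxicity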
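Step one: seed cells (200 cells/uL, DMEM with 10% Nu serum, 1% pen-strep). Step two: 12-hour incubation at 37 deg C. Step three: pin 23 nL compound, incubate 24 hr. Step four: add luciferase reagent, read luminescence 12 min later.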
GLP1R ag: GLP-1 receptor (human) agonism | HEK293 GLP-1R CRE-luciferase, luminescence, 4-6 h; cells express a hypersensitive GLP-1R form | AID 624172 | actives 0.007% (n = 380,000) | P43220 | Potency, µM (doses to about 45.6 µM), actives largely listed as activators
PTHR1 ag: PTHR1 (human) receptor agonism; Q03431; HEK293 GP2 PTHR1 cells, GloSensor cAMP luminescence, 1 h; Potency, µM (highest dose often 115 µM), usual class: activators; actives 0.075% (n = 410,000); further: nearly all actives have a fitted effect of over 55% in size
Target sequence (Q03431 whole entry, looked up): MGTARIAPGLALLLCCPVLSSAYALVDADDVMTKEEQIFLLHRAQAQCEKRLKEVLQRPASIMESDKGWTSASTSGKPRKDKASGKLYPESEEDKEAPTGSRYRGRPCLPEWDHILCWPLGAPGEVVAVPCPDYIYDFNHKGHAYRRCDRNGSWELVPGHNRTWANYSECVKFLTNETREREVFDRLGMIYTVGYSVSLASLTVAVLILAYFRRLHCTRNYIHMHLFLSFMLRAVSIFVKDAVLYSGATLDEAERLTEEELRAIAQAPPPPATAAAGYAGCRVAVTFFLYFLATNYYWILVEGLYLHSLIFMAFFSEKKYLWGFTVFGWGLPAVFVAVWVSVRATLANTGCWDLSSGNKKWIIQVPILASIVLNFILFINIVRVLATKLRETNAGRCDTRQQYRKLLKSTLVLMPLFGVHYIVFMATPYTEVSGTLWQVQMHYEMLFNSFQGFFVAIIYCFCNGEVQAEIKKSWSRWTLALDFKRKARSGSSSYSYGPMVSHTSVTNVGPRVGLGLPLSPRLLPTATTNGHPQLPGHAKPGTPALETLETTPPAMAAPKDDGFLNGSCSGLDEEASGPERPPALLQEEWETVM
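HEK-293-derived GP2 cells expressing PTHR1 and a GloSensor cAMP reporter, 3,000/well, plated overnight, given luciferin plus IBMX (each 0.5 mM as added) for 1 h at 37 °C, then compound for 1 h at 37 °C. Luminescence was read after 15 min at room temperature.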
GLP-1R inv ag: acts as inverse agonist at human GLP-1 receptor. Potency, µM (highest dose often 38.3 µM), actives largely listed as inhibitors. AID 624417. actives 1.6% (n = 410,000). HEK293 GLP-1R CRE-luciferase, luminescence, 24 h; GLP-1R form is constitutively active. P43220; further: nearly all actives have a fitted effect of over 55% in size
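qHTS in 1536-well format: reporter HEK293 cells expressing constitutive GLP-1R activity in DMEM + 10% Nu serum, 24 hr with compounds at 37 deg C, luminescence read after 12 min with detection reagent.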
Each line names hits and unclear results; the compound was inactive in the other large screens. The call rests on the fitted dose curve; in most records, active means well fitted curve in the direction sought with a large enough effect; inconclusive means small, poorly fitted or top-dose-only effect, or another doubt; inactive means no such curve, though single readings can be large; an effect the other way counts as inactive or inconclusive.

Cc1onc(-c2c(Cl)cccc2Cl)c1C(=O)N1C(C)CCCC1C (configuration not stated)	PTHR1 ag inconclusive, GLP-1R inv ag inconclusive
C=C(C)[C@@]12OC3(c4ccccc4)O[C@@H]1C1[C@@H]4O[C@]4(CO)[C@@H](O)[C@]4(O)C(=O)C(C)=C[C@H]4[C@@]1(O3)[C@H](C)[C@H]2OC(=O)/C=C/C=C/c1ccccc1 (some centres not stated)	GLP-1R inv ag 2.82µM
CCOP(=O)(Nc1ccc2c(c1)C(=NNC(N)=S)c1ccccc1-2)OCC	GLP1R cytotox 12.6µM, GLP-1R inv ag inconclusive
Cc1ccc(/C(CSc2nccn2-c2ncc(C(F)(F)F)cc2Cl)=N\O)cc1	GLP-1R inv ag 3.55µM
COC(CN(C(=O)CCl)C(C(=O)NC1CCCCC1)c1ccccc1C)OC (configuration not stated)	GLP1R cytotox inconclusive, GLP-1R inv ag 10µM
CCOC(=O)Nc1ccc2c3c(cccc13)-c1ccccc1-2	GLP-1R inv ag inconclusive
CC(C)[C@@]1(NC(=O)[C@H]2CC3c4cccc5[nH]cc(c45)C[C@H]3N(C)C2)O[C@@]2(O)C3CCCN3C(=O)[C@@H](Cc3ccccc3)N2C1=O (some centres not stated)	none (no result: GLP1R cytotox, PTHR1 ag, GLP-1R inv ag)
CSc1ccccc1C(=O)C1CCCN(Cc2cccc(C)n2)C1 (configuration not stated)	GLP1R cytotox inconclusive, GLP-1R inv ag 11.2µM
COc1cccc2c1C(=O)c1c(O)c3c(c(O)c1C2=O)CC(O)(C(C)=NO)CC3OC1CC(N)C(O)C(C)O1 (configuration not stated)	GLP1R cytotox 11.2µM, GLP-1R inv ag 10µM
O=C(CCc1ccccc1)NC(NC(=S)Nc1ccc(Cl)cc1)C(Cl)(Cl)Cl (configuration not stated)	GLP1R cytotox inconclusive, GLP-1R inv ag inconclusive
Nc1nc(F)nc2c1ncn2[C@@H]1O[C@H](CO)[C@@H](O)[C@H]1O	GLP1R cytotox inconclusive, GLP-1R inv ag 2µM
CC(O)(c1ccncc1)c1nc(-c2cccc(C(F)(F)F)c2)cs1 (configuration not stated)	GLP-1R inv ag inconclusive
CCCCCN1C(C(=O)c2ccccc2)=C(NC(=O)c2ccc(OC)c(OC)c2)c2ccccc2S1(=O)=O	GLP-1R inv ag 10µM (no result: GLP1R ag)
Cc1cccc(-c2cccc(NC(=O)C3CCCN(Cc4cccnc4)C3)c2)c1 (configuration not stated)	GLP1R cytotox inconclusive, GLP-1R inv ag inconclusive
COc1ccc(CNCCc2c(C)[nH]c3ccc(OC(F)(F)F)cc23)c(OC)c1	GLP1R cytotox inconclusive, GLP-1R inv ag 2µM
CCOP(=S)(OCC)c1ccc(N(C)C)cc1	PTHR1 ag 17.8µM
CC1CCN(S(=O)(=O)c2ccc3nc(Nc4cccc(F)c4)ccc3c2)CC1	GLP1R cytotox inconclusive, GLP-1R inv ag inconclusive (no result: GLP1R ag)
OCCN1C2CCC1CC(O)(c1ccc(F)cc1)C2 (configuration not stated)	none
CCOc1cccc(=NC2CCCCC2)c2c(C)n(C)c(C)c12	GLP1R cytotox inconclusive, GLP-1R inv ag 10µM
CC(C)N1CC=C(c2c[nH]c3ccccc23)CC1	GLP-1R inv ag inconclusive
O=Cc1cn(Cc2ccc([N+](=O)[O-])cc2)c2ccccc12	GLP-1R inv ag 2.24µM
CN(Cc1ccccc1)C(=O)c1ccc(Nc2nc(C(N)Cc3ccc(C(F)(F)F)cc3)cs2)nc1 (configuration not stated)	GLP1R cytotox inconclusive, GLP-1R inv ag inconclusive
COc1ccc(N2CCN(C(=O)CCCCCn3c(=S)[nH]c4ccc(N5CCOCC5)cc4c3=O)CC2)cc1	GLP-1R inv ag inconclusive
CCC1C(c2ccccc2)NC(c2ccccc2)CC1(O)c1ccc(F)cc1 (configuration not stated)	GLP1R cytotox inconclusive, GLP-1R inv ag 11.2µM
O=C(Nc1ccccn1)NC12CC3CC(CC(C3)C1)C2	GLP-1R inv ag 1.41µM
Cc1ccc(-c2cc(C(=O)N3CCN(c4ncccn4)CC3)c3ccccc3n2)cc1	GLP1R cytotox inconclusive, GLP-1R inv ag inconclusive
O=C(CCOc1cccc(Br)c1)Nc1ccc(F)c(S(=O)(=O)N2CCOCC2)c1	GLP1R cytotox inconclusive, GLP-1R inv ag 10µM
